Measured values published in PubChem BioAssay (Tox21).
Where “and” joins values, the source holds several entries; their conditions need not be identical. Equal values may be shown once. Inconclusive results are not listed. Calls of active or inactive are those of the source. Unless noted, calls follow the shape of the dose curve; as a rule, active = well fitted curve in the direction sought with a large enough effect in the repeat runs; inconclusive = weak or mixed curves; inactive = no such curve, though single readings can be large; an effect the other way counts as inactive or inconclusive.

Experiments:
[1] = qHTS assay to identify small molecule agonists of the androgen receptor (AR) signaling pathway in the presence of an antagonist - cell viability counter screen (AID 1259379);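 also: MDA-kb2 human breast cancer cells carrying an MMTV luciferase reporter; series mostly up to about 92 µM; nearly all actives have a fitted effect of over 25% in size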
Summary of the method: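 Cytotoxicity is assessed by CellTiter-Fluor in MDA-kb2 cells carrying an MMTV-driven luciferase reporter. Cells receive 3.0uM nilutamide plus compounds at 15 concentrations and incubate 16 hr at 37C without CO2 before fluorescence reading.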

[2] = target: Estrogen receptor (Homo sapiens) (UniProt P03372); assay: qHTS assay to identify small molecule agonists of the estrogen receptor alpha (ER-alpha) signaling pathway in the presence of an antagonist (AID 1259383; calls by dose curve; also: top concentration of the series differs between compounds; nearly all actives have a fitted effect of over 15% in size)
Summary of the method: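 Agonist-mode confirmation in the presence of the ER antagonist ICI-182,780 at 10.0nM final. Breast-derived VM7Luc4E2 reporter cells were exposed to compounds for 22hr, and ERE-driven luciferase was quantified by luminescence.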

[3] = qHTS assay to identify small molecule agonists of the estrogen receptor alpha (ER-alpha) signaling pathway in the presence of an antagonist - cell viability counter screen (AID 1259386);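 also: cells exposed to compounds for 22 h at 37 °C before the viability read; nearly all actives have a fitted effect of over 30% in size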; also: potency is read from the fitted curve at half-maximal effect
Summary of the method: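 Cytotoxicity was measured in parallel with the ERE-luciferase agonist screen, in the same wells. The cells were VM7Luc4E2, which endogenously express ER-alpha, and treatment was with compounds plus 10.0nM ICI-182,780 for 22hr.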

[4] = target: Progesterone receptor (Homo sapiens) (UniProt P06401); assay: qHTS assay to identify small molecule agonists of the progesterone receptor (PR) signaling pathway (AID 1346784; calls by dose curve; also: nearly all actives have a fitted effect of over 30% in size)
Summary of the method: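 Cells (PR-UAS-bla HEK 293T, GripTite) were plated in assay medium containing 2% charcoal-stripped FBS and incubated 6 hr. Test compounds in DMSO were added for 16 hr at 37C. FRET substrate was then loaded for 2 hr at room temperature before fluorescence reading.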

[5] = qHTS assay to identify small molecule antagonists of the progesterone receptor (PR) signaling pathway - cell viability counter screen (AID 1346798); also: nearly all actives have a fitted effect of over 50% in size; also: potency is read from the fitted curve at half-maximal effect
Summary of the method: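 Counter screen for cytotoxicity: viability of PR-UAS-bla HEK293T cells was measured with CellTiter-Glo luminescence following 16 hr compound exposure in the presence of R5020.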

[6] = qHTS assay to identify small molecule agonists of the progesterone receptor (PR) signaling pathway - cell viability counter screen (AID 1346799; calls by dose curve; also: nearly all actives have a fitted effect of over 45% in size; also: potency is read from the fitted curve at half-maximal effect)
Summary of the method: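 Cells (PR-UAS-bla HEK293T) are plated at 3,000/well in 2% charcoal-stripped FBS medium, rested 6 hr, dosed and incubated 16 hr at 37C. CellTiter-Glo is then added and luminescence measured after 30 min at room temperature.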

[7] = target: Thyrotropin-releasing hormone receptor (Homo sapiens) (UniProt P34981); assay: qHTS assay to identify small molecule antagonists of the thyrotropin-releasing hormone receptor (TRHR) signaling pathway (AID 1346877; active = well fitted inhibition curve with a large enough effect in the repeat runs, not every such curve was filed as active; also: series mostly up to about 51 µM)
Summary of the method: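 Antagonism is measured as suppression of the calcium response to 1 nM TRH in TRHR-HEK293 cells that have been dye-loaded for 2 h at 37 °C after overnight plating. Each compound is tested at 15 concentrations in triplicate.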

[8] = target: Thyrotropin-releasing hormone receptor (Homo sapiens) (UniProt P34981); assay: qHTS assay to identify small molecule agonists of the thyrotropin-releasing hormone receptor (TRHR) signaling pathway (AID 1346891; calls by dose curve;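 also: HEK293 cells expressing TRHR with calcium dye readout; series mostly up to about 58 µM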)
Summary of the method: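 Cells: TRHR-Hek293, seeded and incubated 18 h. Dye loading: 2 h at 37 °C. Compound added from DMSO stock by pin tool. Read-out: kinetic calcium fluorescence over 3 min.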

[9] = Caspase-3/7 induction in HepG2 cells by small molecules, qHTS assay (AID 1346978); also: nearly all actives have a fitted effect of over 15% in size
Summary of the method: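 Wild-type HepG2 cells, 2,000/well, settled 5 hr at 37 C and 5% CO2, then compound-treated for 17 hr; caspase-3/7 activity read by luminescent Caspase-Glo 3/7 after 30 min at room temperature.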

[10] = qHTS assay to identify small molecule agonists or antagonists of the thyroid stimulating hormone receptor (TSHR) signaling pathway - wild type cell line counter screen (AID 1259384; calls by dose curve)
Summary of the method: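 Wild-type Hek293 cells, 800/well, 18 h at 37C, then compound with Ro20-1724 for 30 min RT. cAMP by HTRF (cAMP-d2/anti-cAMP cryptate), 1 h RT, fluorescence read. 15 concentrations, triplicates.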

[11] = target: Thyrotropin receptor (Homo sapiens) (UniProt P16473); assay: qHTS assay to identify small molecule antagonists of the thyroid stimulating hormone receptor (TSHR) signaling pathway (AID 1259385; calls by dose curve; also: nearly all actives have a fitted effect of over 20% in size; also: potency is read from the fitted curve at half-maximal effect)
Summary of the method: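 TSHR-HEK293 cells (800/well) plated 18 h, then compounds with Ro20-1724 and TSH at 1.5 ng/mL final, 30 min at room temperature. cAMP quantified by HTRF (cAMP-d2/anti-cAMP-cryptate, 1 h); 15 concentrations in triplicate.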

[12] = qHTS assay to identify small molecule antagonists of the TGF-beta/Smad signaling pathway - cell viability counter screen (AID 1346824); also: nearly all actives have a fitted effect of over 50% in size; also: potency is read from the fitted curve at half-maximal effect
Summary of the method: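 SBE-bla HEK 293T cells, incubated overnight, then compound plus 0.25 ng/mL TGF-beta1 (stock added) for 5 hr at 37 C. Viability was read in the same wells by CellTiter-Glo luminescence after 30 min at room temperature.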

[13] = qHTS assay to identify small molecule agonists of the TGF-beta/Smad signaling pathway - cell viability counter screen (AID 1346829); also: nearly all actives have a fitted effect of over 45% in size; also: potency is read from the fitted curve at half-maximal effect
Summary of the method: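 HEK 293T SBE-bla line, 5 hr compound exposure at 37 C, multiplexed CellTiter-Glo viability read by luminescence.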

[14] = qHTS assay to identify small molecule agonists of the TGF-beta/Smad signaling pathway (AID 1346859; active = well fitted activation curve with a large enough effect in the signal ratio in the repeat runs, not every such curve was filed as active; the % refers to the signal ratio; also: series mostly up to about 77 µM)
Summary of the method: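 Reporter line: HEK 293T with stably integrated SBE-controlled beta-lactamase. Compound exposure lasts 5 hr at 37 C and 5% CO2; substrate loading follows for 2 hr at room temperature, with emission read at 460 and 530 nm.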

[15] = qHTS assay to identify small molecule agonists of the estrogen receptor beta (ER-beta) signaling pathway - cell viability counter screen (AID 1259380); also: nearly all actives have a fitted effect of over 30% in size; also: potency is read from the fitted curve at half-maximal effect
Summary of the method: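 Cytotoxicity is measured in parallel with the reporter screen: after 16 hr compound exposure at 37C and a 2 hr LiveBLAzer step, CellTiter-Glo is added to the same ER-beta-UAS-bla HEK293T wells and luminescence read after 30 min.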

[16] = target: Progesterone receptor (Homo sapiens) (UniProt P06401); assay: qHTS assay to identify small molecule antagonists of the progesterone receptor (PR) signaling pathway (AID 1346795; active = well fitted inhibition curve with a large enough effect in the signal ratio in the repeat runs, not every such curve was filed as active; the % refers to the signal ratio; also: potency is read from the fitted curve at half-maximal effect)
Summary of the method: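 Antagonist mode: compounds tested against 1 nM (final) promegestone stimulation in HEK293T cells expressing PR-UAS-bla reporter, 16 hr at 37C, 5% CO2; beta-lactamase activity detected via B/G FRET substrate after 2 hr at room temperature.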

[17] = Human pregnane X receptor (PXR) small molecule agonists, qHTS cell viability counter screen (AID 1346977); also: nearly all actives have a fitted effect of over 50% in size; also: potency is read from the fitted curve at half-maximal effect
Summary of the method: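 Cytotoxicity counter screen run in the same wells as the PXR luciferase assay, using PXR-Luc HepG2 cells in charcoal-stripped serum medium. Viability: CellTiter-Fluor fluorescence after 24hr compound treatment.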

[18] = qHTS assay to identify small molecule antagonists of the estrogen receptor beta (ER-beta) signaling pathway - cell viability counter screen (AID 1259382); also: nearly all actives have a fitted effect of over 55% in size; also: potency is read from the fitted curve at half-maximal effect
Summary of the method: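 Cytotoxicity counter screen multiplexed with the beta-lactamase antagonist assay: GripTite HEK293T ER-beta-bla cells were treated 16 hr with test chemicals in the presence of 1nM 17-beta-estradiol, and viability was measured by CellTiter-Glo.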

[19] = target: Androgen receptor (Homo sapiens) (UniProt P10275); assay: qHTS assay to identify small molecule agonists of the androgen receptor (AR) signaling pathway in the presence of an antagonist (AID 1259381; calls by dose curve; also: nearly all actives have a fitted effect of over 15% in size)
Summary of the method: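 Agonist-mode confirmation screen: human MDA-kb2 cells stably expressing luciferase under an MMTV promoter bearing AR and GR response elements, co-treated with 3.0uM nilutamide (final). Luminescence measured after 16hr compound incubation.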

Measured: Potency

Chain of Estrogen receptor (Homo sapiens) (P03372 whole entry, looked up): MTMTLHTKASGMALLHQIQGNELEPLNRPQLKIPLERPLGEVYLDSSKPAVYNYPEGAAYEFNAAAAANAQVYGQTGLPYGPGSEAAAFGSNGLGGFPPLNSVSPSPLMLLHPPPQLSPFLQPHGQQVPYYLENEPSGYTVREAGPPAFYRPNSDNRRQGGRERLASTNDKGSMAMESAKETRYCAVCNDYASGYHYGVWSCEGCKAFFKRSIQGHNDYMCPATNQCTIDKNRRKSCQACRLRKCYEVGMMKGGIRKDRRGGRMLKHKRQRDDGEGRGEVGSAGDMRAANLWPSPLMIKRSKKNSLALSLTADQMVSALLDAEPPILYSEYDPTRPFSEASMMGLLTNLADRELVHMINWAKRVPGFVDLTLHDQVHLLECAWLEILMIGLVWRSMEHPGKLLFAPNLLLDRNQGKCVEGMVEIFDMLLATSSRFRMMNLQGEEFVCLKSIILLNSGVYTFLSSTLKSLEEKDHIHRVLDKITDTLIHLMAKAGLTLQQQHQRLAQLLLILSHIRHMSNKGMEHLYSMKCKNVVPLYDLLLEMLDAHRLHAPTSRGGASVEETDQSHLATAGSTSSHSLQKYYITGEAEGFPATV
Chain of Thyrotropin-releasing hormone receptor (Homo sapiens) (P34981 whole entry, looked up): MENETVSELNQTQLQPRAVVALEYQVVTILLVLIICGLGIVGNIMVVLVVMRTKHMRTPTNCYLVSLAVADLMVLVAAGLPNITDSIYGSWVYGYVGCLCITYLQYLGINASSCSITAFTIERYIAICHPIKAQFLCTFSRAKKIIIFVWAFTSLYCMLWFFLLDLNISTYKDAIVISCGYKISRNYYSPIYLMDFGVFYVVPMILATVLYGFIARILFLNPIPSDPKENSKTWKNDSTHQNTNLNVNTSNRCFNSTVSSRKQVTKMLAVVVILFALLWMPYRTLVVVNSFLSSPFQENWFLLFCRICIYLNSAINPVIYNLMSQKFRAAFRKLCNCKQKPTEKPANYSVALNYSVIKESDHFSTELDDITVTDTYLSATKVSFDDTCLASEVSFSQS
Chain of Progesterone receptor (Homo sapiens) (P06401 whole entry, looked up): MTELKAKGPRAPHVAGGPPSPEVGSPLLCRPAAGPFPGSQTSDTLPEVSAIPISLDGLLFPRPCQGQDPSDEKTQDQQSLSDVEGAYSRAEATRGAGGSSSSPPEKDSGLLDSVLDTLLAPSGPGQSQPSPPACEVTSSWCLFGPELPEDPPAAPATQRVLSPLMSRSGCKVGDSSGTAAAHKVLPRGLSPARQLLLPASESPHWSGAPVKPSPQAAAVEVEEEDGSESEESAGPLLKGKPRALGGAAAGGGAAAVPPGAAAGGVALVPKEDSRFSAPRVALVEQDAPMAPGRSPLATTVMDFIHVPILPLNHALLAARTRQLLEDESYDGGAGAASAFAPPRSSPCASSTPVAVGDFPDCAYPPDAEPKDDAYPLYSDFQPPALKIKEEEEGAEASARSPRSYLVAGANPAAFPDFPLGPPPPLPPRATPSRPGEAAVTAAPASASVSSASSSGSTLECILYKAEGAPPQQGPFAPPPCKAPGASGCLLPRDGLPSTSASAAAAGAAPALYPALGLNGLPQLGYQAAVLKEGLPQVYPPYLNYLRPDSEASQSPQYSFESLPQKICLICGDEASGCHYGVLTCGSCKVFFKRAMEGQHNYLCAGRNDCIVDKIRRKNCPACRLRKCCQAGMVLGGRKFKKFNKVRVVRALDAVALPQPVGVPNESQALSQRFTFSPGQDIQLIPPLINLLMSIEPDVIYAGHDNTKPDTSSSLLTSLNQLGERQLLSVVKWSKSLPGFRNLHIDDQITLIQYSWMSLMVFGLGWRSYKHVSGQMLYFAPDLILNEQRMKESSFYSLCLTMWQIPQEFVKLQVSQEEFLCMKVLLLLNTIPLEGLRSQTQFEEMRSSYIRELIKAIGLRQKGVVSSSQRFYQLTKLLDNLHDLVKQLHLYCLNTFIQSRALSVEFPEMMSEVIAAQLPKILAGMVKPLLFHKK
Chain of Thyrotropin receptor (Homo sapiens) (P16473 whole entry, looked up): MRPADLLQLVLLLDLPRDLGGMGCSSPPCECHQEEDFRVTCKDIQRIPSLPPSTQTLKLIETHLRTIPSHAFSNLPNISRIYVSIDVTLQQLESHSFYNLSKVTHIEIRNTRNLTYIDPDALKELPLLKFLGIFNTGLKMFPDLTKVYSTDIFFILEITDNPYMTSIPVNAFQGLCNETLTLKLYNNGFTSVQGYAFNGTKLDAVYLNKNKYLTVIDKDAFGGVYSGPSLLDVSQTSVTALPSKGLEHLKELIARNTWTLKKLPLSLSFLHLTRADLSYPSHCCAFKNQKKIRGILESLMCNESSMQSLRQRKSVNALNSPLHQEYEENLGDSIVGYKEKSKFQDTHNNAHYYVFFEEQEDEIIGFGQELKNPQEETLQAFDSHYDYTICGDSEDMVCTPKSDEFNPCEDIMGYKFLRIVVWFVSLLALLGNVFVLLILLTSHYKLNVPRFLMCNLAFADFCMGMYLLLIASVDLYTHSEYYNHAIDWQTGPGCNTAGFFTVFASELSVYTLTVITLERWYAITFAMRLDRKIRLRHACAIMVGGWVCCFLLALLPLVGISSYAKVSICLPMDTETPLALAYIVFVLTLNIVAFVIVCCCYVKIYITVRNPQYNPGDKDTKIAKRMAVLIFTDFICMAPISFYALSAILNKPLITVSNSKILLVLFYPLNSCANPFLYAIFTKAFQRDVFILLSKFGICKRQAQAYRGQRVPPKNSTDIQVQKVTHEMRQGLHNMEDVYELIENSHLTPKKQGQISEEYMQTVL
Chain of Androgen receptor (Homo sapiens) (P10275 whole entry, looked up): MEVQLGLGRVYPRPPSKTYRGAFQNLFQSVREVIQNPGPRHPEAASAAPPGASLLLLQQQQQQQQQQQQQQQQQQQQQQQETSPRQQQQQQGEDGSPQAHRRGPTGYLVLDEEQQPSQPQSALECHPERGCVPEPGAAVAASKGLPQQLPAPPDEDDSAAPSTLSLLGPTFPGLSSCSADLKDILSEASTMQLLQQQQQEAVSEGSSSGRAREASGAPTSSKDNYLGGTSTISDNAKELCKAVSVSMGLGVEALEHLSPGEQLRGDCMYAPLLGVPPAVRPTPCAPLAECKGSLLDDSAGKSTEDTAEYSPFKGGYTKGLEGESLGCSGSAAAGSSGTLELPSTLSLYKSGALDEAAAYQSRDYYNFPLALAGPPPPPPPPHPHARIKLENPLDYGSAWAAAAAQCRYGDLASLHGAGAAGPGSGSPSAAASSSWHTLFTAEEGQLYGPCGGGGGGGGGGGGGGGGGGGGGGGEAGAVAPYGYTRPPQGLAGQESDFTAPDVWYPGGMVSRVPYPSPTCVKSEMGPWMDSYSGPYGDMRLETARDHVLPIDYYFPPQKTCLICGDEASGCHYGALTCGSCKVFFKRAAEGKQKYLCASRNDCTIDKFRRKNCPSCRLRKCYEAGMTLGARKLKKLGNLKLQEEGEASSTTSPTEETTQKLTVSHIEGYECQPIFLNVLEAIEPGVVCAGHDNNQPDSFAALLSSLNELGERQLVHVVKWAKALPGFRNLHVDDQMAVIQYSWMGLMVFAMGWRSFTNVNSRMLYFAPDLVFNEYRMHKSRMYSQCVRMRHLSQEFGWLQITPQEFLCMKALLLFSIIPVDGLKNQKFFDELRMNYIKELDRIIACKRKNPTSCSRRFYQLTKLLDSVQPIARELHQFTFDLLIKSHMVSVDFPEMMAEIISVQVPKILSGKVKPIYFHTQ

C[C@H]1O[C@@H](O[C@H]2[C@@H](O)C[C@H](O[C@H]3[C@@H](O)C[C@H](O[C@H]4CC[C@@]5(C)[C@H](CC[C@@H]6[C@@H]5CC[C@]5(C)[C@@H](C7=CC(=O)OC7)CC[C@]65O)C4)O[C@@H]3C)O[C@@H]2C)C[C@H](O)[C@@H]1O
active: [5] 38.8 nM and 94.4 nM | [6] 77.4 nM and 237 nM
inactive: [1] | [2] | [3] | [4] | [7] | [8] | [9]

S=C(SSC(=S)N1CCCCC1)N1CCCCC1
active: [5] 531 nM
inactive: [1] | [10] | [11] | [3] | [12] | [13] | [14] | [9]

O=C1NCN(c2ccccc2)C12CCN(CC1COc3ccccc3O1)CC2 (centres undefined)
active: [15] 11.9 µM
not listed: [1] | [3] | [14] | [18] | [19]
inactive: all other assays above

Cc1c(Cl)c(=O)oc2cc(OP(=O)(OCCCl)OCCCl)ccc12
inactive: [18] | [2] | [10] | [3] | [4] | [12] | [13] | [17]
active: [16] 7.5 µM

CC(C)(O)c1cnn2c(-c3ccc(F)c(-c4c(F)cccc4C#N)c3)cnc2n1
inactive: [19] | [18] | [11] | [3] | [12] | [13] | [7] | [9]

CCOC(=O)OC1=C(c2cc(C)ccc2C)C(=O)NC12CCC(OC)CC2 (centres undefined)
not listed: [4] | [11] | [15] | [18] | [19]
inactive: all other assays above

[Hg+2].[I-].[I-]
inactive: [2] | [9]
active: [15] 5.45 µM | [18] 6.86 µM | [11] 43.3 µM | [3] 61.1 µM | [5] 6110 nM | [6] 5.45 µM | [12] 49 µM | [13] 54.9 µM | [17] 48.6 µM

Nc1ccc(Sc2ccc(N)cc2)cc1
inactive: [1] | [2] | [10] | [3] | [13] | [14] | [7] | [8]

O=c1[nH]c2ccccc2n1CCCN1CCC(n2c(=O)[nH]c3cc(Cl)ccc32)CC1
inactive: [10] | [4] | [12] | [13] | [14]
active: [11] 29.8 µM | [17] 26.6 µM

Nc1ccc(Cc2ccc(N)c(Cl)c2)cc1Cl
inactive: [2] | [10] | [11] | [12] | [13] | [7] | [8] | [9]
active: [15] 18.7 µM | [18] 46.9 µM | [16] 13.2 µM

Oc1c(Br)c(Br)c(Br)c(Br)c1Br
active: [16] 27.5 µM
inactive: [19] | [18] | [2] | [3] | [13] | [14] | [8]

CC[C@H]1C[C@@H]2C[C@H]3c4[nH]c5ccc(OC)cc5c4CCN(C2)[C@@H]13
active: [17] 47.7 µM
inactive: [15] | [18] | [2] | [4] | [12] | [13] | [14] | [7] | [8] | [9]
